# Source: PubChem BioAssay (Tox21)
# Where “and” joins values, the source holds several entries; their conditions need not be identical. Identical values can stand only once. Records with an inconclusive call do not appear. Unmarked numbers belong to inactive results. Calls of active or inactive are those of the source. The call rests on the fitted dose curve; in most records, active means well fitted activation curve with a large enough effect in the repeat runs; inconclusive means weak or mixed curves; inactive means flat fitted curve, though single readings scatter.
# Assay: A CellTox Green Cytotoxicity Assay to monitor cytotoxicity in HEK293 cells - 32 hour (AID 1224881); further: nearly all actives have a fitted effect of over 40% in size
# Details: CellTox Green fluorescence; series mostly up to 76.8 µM; cytotoxicity increase: at the top concentration
# Source text: National Center for Advancing Translational Sciences [NCATS]
# NIH Chemical Genomics Center [NCGC]
# U.S. Environmental Protection Agency [EPA]
# National Institutes of Environmental Health Sciences [NIEHS]
# National Toxicology Program [NTP]
# Cell-based models are critical for drug discovery. Determining the natural cytotoxic effects resulting from test compounds is an essential research activity. A CellTox Green Cytotoxicity Assay to monitor cytotoxicity in real time of continues cell culture during 40 hours of the compound treatment was used to screen Tox21 10K library compounds in Hek293 cells. CellTox Green Cytotoxicity Assay is a nonlytic, homogeneous, biofluorescent method to measure cytotoxicity in cell culture after experimental manipulation. The assay system uses a proprietary asymmetric cyanine dye that is excluded from viable cells but preferentially stains the dead cell's DNA. […] Viable cells produce no appreciable increases in fluorescence. Therefore, the fluorescence signal produced by the binding interaction with dead cell DNA is proportional to cytotoxicity.
# The mixture of Hek293 cell suspension and reagents were dispensed at 600cells/6 ul/well in 1536-well tissue culture treated black solid bottom plates using a Multidrop dispenser. After the assay plates were incubated at a 37 C/5% CO2 incubator for 5 hours, 23 nL of compounds dissolved in DMSO, positive and negative controls was transferred to the assay plate by a pintool work station. The plates were incubated at 37 C for 40 hours. The fluorescence intensity were measured at 0h, 8h, 16h, 24h, 32h and 40h time points using ViewLux plate reader during compound treatment.
# On the % scale 0 is the no-effect control and ±100 the full control effect; potency means the concentration at half of the fitted maximal effect.
SMILES,cytotoxicity increase,Potency
O=C(O)c1cc(Cl)ccc1Cl,-15.3%,–
CC(Oc1cccc(Cl)c1)C(=O)O (stereo not given),-5.98%,–
O=C(N/N=C/c1ccc([N+](=O)[O-])o1)c1cc([N+](=O)[O-])cc([N+](=O)[O-])c1O,-23.5% [at 35.3 µM],–
CCC1(CCC(C)C)C(=O)NC(=O)NC1=O,-1.42%,–
CC(C)(C)N(NC(=O)c1ccc(Cl)cc1)C(=O)c1ccccc1,-6.87%,–
CC(Cl)C(=O)O (stereo not given),4.69%,–
O=C(O)c1cc(I)cc(I)c1I,-16.1%,–
C=CC(=O)NC(C)(C)CC(C)=O,2.11%,–
C=C(Cl)Cl,6.98%,–
CCCCCBr,-33.9%,–
CCOc1cccc(C2(N3CCN(c4ccccc4)CC3)CCC(C)CC2)c1 (stereo not given),2.99%,–
CCC1CCC(=O)O1 (stereo not given),0.447%,–
CCCCOC(=O)CCC(=O)OCCCC,15.4%,–
O=[N+]([O-])O[C@H]1CO[C@H]2[C@@H]1OC[C@H]2O[N+](=O)[O-],-9.66% [at 35.3 µM],–
CC[N+]1(C)CCCC(OC(=O)C(O)(c2ccccc2)c2ccccc2)C1 (stereo not given),-6.28% [at 35.3 µM],–
SCc1ccccc1,1.64%,–
CCCCCl,-6.4%,–
C[N+]1(CCC(C(N)=O)(c2ccccc2)c2ccccc2)CCCCC1,-27.9% [at 35.3 µM],–
OCC1CO1 (stereo not given),0.324%,–
c1ccc2c(c1)sc1ccccc12,25.7%,–

SMILES,cytotoxicity increase,Potency
COc1ccc2c(c1OC)C(=O)O[C@H]2[C@@H]1c2cc3c(cc2CCN1C)OCO3,3.96% [at 35.3 µM],–
FC(F)OC(F)(F)C(F)Cl (stereo not given),-7.68%,–
O=C(NCNC(=O)NC1C(=O)NC(=O)N1CO)NC1C(=O)NC(=O)N1CO (stereo not given),-12.3%,–
CC1(C)CC(=O)CC(C)(C)N1[O],-1.28%,–
CC(C)(C)NCC(O)c1ccccc1Cl (stereo not given),2.3% [at 35.3 µM],–
CCCCCCCCCCCCN(C)C,-8.88%,–
C=CCOCC1CO1 (stereo not given),-7.53%,–
O=C1CC[C@@]2(O)[C@H]3Cc4ccc(O)c5c4[C@@]2(CCN3CC2CC2)[C@H]1O5,-18.5% [at 35.3 µM],–
NC(=S)c1c(Cl)cccc1Cl,-8.88%,–
C#C[C@]1(O)CC[C@H]2[C@@H]3CCC4=CC(=O)CCC4=C3C=C[C@@]21CC,5.16% [at 35.3 µM],–
C[C@H]1O[C@H](OC2[C@@H](O)[C@@H](O)C(O)[C@H](O)[C@H]2O)[C@@H](N)C[C@@H]1N=C(N)C(=O)O (stereo not given in full),0.0025%,–
CCCC(C)(COC(N)=O)COC(=O)NC(C)C (stereo not given),–,inactive
C=CCSSCC=C,22.6%,–
CC(C)OC(=O)Cc1ccccc1,-4.65%,–
CCCCCCCCCCCC[N+](C)(C)CCOc1ccccc1,–,17.4 µM (active) and 23.9 µM (active)
CN(C1CCCCC1)C1CCCCC1,5.37%,–
CN(C)c1ccc(N=O)cc1,–,11 µM (active) and 19.5 µM (active)
Cc1ncc(C[n+]2csc(CCO)c2C)c(N)n1,-5.87%,–
CCCCC#N,-0.062%,–
CC(O)CN1CCN(CC(=O)[O-])CCN(CC(=O)[O-])CCN(CC(=O)[O-])CC1.[Gd+3] (stereo not given),-5.52% [at 35.3 µM],–
